Hits are enriched below; roughly 9.4% of the tested compounds scored in any of these assays.
ALDH1A1 inh – inhibitors of human aldehyde dehydrogenase 1A1 | P00352 | Purified ALDH1A1, NADH fluorescence, propionaldehyde substrate | Potency, µM (doses to about 75.3 µM), for the others: top-dose activity, negative = inhibition, hits mostly inhibitors | actives 7.3% (n = 220,000); active means well fitted inhibition curve with a large enough effect, not every such curve was filed as active; inconclusive means small, poorly fitted or top-dose-only effect, or another doubt; inactive means no such curve, though single readings can be large or run the other way;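 further: potency means the concentration at half of the fitted maximal effect; plate controls were no enzyme wells and a reference inhibitor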
IMPase inh – membrane-permeable compound that blocks inositol monophosphatase. 120,000 tested, under 10 active. inhibition (IP1 accumulation), % at 46.1 µM. AID 901. CHO-M1 cells, IP1 accumulation, HTRF TR-FRET ratio; active means well fitted curve in the direction sought with a large enough effect in the signal ratio, not every such curve was filed as active; inconclusive means small, poorly fitted or top-dose-only effect, or a change in a side signal; inactive means no such curve, though single readings can be large or run the other way; the % refers to the signal ratio;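 further: cells stimulated with carbachol in lithium chloride buffer; plate controls were DMSO basal wells for no effect and reference inhibitor wells for full effect; higher means more IMPase inhibition seen as more IP1 and lower FRET ratio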
Target sequence (P97697 whole entry, looked up): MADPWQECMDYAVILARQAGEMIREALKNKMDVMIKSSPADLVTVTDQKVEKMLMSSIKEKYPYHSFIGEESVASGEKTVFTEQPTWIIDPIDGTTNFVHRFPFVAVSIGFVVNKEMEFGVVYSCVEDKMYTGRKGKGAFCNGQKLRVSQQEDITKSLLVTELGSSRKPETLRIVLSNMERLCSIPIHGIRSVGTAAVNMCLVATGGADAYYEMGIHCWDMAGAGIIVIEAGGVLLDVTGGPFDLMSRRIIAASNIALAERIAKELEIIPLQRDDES
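Seeded CHO-M1 cells were dosed with compound at up to 46 uM, stimulated with carbachol for 30 min, then lysed in IP-One detection reagents. Higher IP1 lowers the TR-FRET signal.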
HPGD block – blocks human HPGD enzyme activity. purified HPGD, NADH fluorescence kinetic, PGE2 substrate. Potency, µM, for the others: top-dose activity change, negative = inhibition, hits mostly inhibitors. actives 4.3% (n = 150,000); active means well fitted inhibition curve with a large enough effect, not every such curve was filed as active; inconclusive means small, poorly fitted or top-dose-only effect, or another doubt; inactive means no such curve, though single readings can be large or run the other way; further: potency means the concentration at half of the fitted maximal effect; on the % scale 0 is the no-effect control and ±100 the full control effect
Target sequence (P15428 whole entry, looked up): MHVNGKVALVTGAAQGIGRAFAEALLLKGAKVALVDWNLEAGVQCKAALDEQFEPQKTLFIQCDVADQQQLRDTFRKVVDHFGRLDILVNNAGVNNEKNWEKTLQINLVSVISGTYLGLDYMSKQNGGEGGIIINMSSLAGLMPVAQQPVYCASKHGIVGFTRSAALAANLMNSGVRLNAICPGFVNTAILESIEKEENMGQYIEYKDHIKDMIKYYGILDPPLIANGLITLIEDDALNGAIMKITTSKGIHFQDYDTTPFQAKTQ
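NADH formation kinetics: reaction with 30 uM PGE2 and 1 mM NAD+ (final), 20 nM enzyme, Tris-HCl pH 8 with Tween 20, after 15 min compound preincubation at room temperature. Fluorescence change, last versus first of five reads.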
HTT cytoprotect – Huntington cell model cytoprotection by ATP luminescence. PC12 HTT-Q103 induced, cytoprotection, ATP luminescence, 40 h. Potency, µM (highest dose often 56.4 µM), for the others: cytoprotection (ATP increase), actives largely listed as activators. actives 0.14% (n = 230,000); further: potency means the concentration at half of the fitted maximal effect; % of control where 0% means no effect; nearly all actives have a fitted effect of over 45% in size
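Quantitative HTS on tebufenozide-induced (100 nM) PC12 cells expressing HTTQ103 exon 1–GFP; compounds tested as a concentration series; survival measured via cellular ATP.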
IMPase Li inh – cell-permeable IMPase inhibitors with lithium potentiation | CHO-M1 cells, IP1 TR-FRET (IP-One), carbachol + lithium | actives 0.35% (n = 210,000) | Potency, µM (top dose mostly 59.4 µM), for the others: at the highest dose activity, negative = IMPase inhibition, usual class: inhibitors | AID 1457;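 further: IP1 builds up when IMPase is blocked and the TR-FRET signal falls; potency means the concentration at half of the fitted maximal effect; plate controls were basal vehicle for no effect and high inhibitor control for full effect; nearly all actives have a fitted effect of over 50% in size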
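IP1 accumulation measured by competitive TR-FRET in lysed CHO-M1 cells after 30 min compound exposure at 37C, with a small lithium addition to potentiate weak responses. Hill-equation AC50 from ratio and donor-channel data.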
HttQ103 aggreg – mutant huntingtin aggregation inhibition; actives 1.1% (n = 220,000); AID 1688; PC12 HttQ103-GFP aggregates, Acumen cytometry, 40 h; Potency, µM (highest dose often 46.1 µM), without a hit: top-dose activity change, negative = inhibition, usual class: inhibitors; further: potency means the concentration at half of the fitted maximal effect; on the % scale 0 is the no-effect control and ±100 the full control effect; nearly all actives have a fitted effect of over 60% in size
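Inducible Q103 Huntingtin exon 1–GFP PC12 line, 1500 cells/well in phenol red free DMEM with 5% equine and 5% calf serum. Tebufenozide 100 nM induced expression; compounds titrated; aggregates quantified by cytometry.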
* marks the source's active call; other numbers are inactive results; ? = inconclusive; / = no result shown; [ ] = dose if it differs, or a comment. Unless noted, the call rests on the fitted dose curve; in most records, active means well fitted curve in the direction sought with a large enough effect; inconclusive means small, poorly fitted or top-dose-only effect, or another doubt; inactive means no such curve, though single readings can be large; an effect the other way counts as inactive or inconclusive.

SMILES	ALDH1A1 inh	IMPase inh	HPGD block	HTT cytoprotect	IMPase Li inh	HttQ103 aggreg
O=C(CCNS(=O)(=O)c1cccc2nonc12)NC1CCCc2ccccc21 (stereo not drawn)	14µM*	5	-5%	-6%	-3%[38.3 µM]	-18%
COc1cc(NC2c3ccccc3C(=O)N2Cc2ccc3c(c2)OCO3)cc(OC)c1OC (stereo not drawn)	-8%	14	-15%	-7%	13%[38.3 µM]	4%
Cc1cc(=O)n2[nH]c(=O)c(N=Nc3ccccc3)c2[nH]1	?	22	?	-16%	14%[38.3 µM]	-7%
CCn1c(SCC(=O)c2ccc(F)cc2)nnc1-c1ccoc1C	22µM*	?	?	-6%[10 µM]	48%[38.3 µM]	-6%
CC(=O)N1CCC(=NNc2ccc(S(=O)(=O)N3CCOCC3)cc2[N+](=O)[O-])CC1	0%	/	-11%	9%[10 µM]	-4%	-6%
COc1ccc(CNCC(=O)Nc2cccc(S(N)(=O)=O)c2)cc1	?	/	/	?	-6%	-3%[9.22 µM]
CC(C)=C[C@H]1[C@@H](COC(=O)c2cc3c(cc2Cl)OCO3)C1(C)C	-2%[13.5 µM]	/	-18%	8%[10 µM]	18%	/
CN1CCN(c2ncc3nc(CCc4ccccc4)c(=O)n(C4CC4)c3n2)CC1	?	/	/	-66%	10%	/
C#CCN(C)CCCOc1ccc(Cl)cc1Cl	5%	-8[20.6 µM]	14µM*	?	2%	-1%
O=C(Nc1ccc(Cl)cn1)c1ccc(-c2cc(Cl)ccc2Cl)o1	18µM*	-6	/	-23%	/	2%
C=CC[C@@H]1/C=C(\C)C[C@H](C)C[C@H](OC)[C@H]2O[C@@](O)(C(=O)C(=O)N3CCCC[C@H]3C(=O)O[C@H](/C(C)=C/[C@@H]3CC[C@@H](O)[C@H](OC)C3)[C@H](C)[C@@H](O)CC1=O)[C@H](C)C[C@@H]2OC	/	/	/	4%	/	35%
Cc1cc(N)c2cc(OCCOc3ccc4nc(C)cc(N)c4c3)ccc2n1	?	/	-15%	/	21%	/
CC(C)OC(=O)c1nn2c(C(F)(F)F)cc(-c3ccc(Br)o3)nc2c1Br	18µM*	6	/	-4%	/	-11%
COc1ccc(NC(=O)CN2CCN(CC(=O)Nc3ccccc3F)CC2)c(OC)c1	18µM*	0	-16%	3%[10 µM]	-7%	-3%
COc1ccc(N2CCC(CNC(=O)Nc3ccccc3)C2)cc1 (stereo not drawn)	5µM*	0	?	-14%	56%[38.3 µM]	-9%
O=C(CCSCc1ccc(Cl)cc1)NC1CCCC1	-1%	23	18µM*	-20%[10 µM]	3%	-2%
CCOC(=O)c1ccccc1NC(=O)CN(c1ccccc1)S(=O)(=O)N(C)C	28µM*	?	-5%	12%	21%[38.3 µM]	-11%
Cc1cccc2c1c1ccc3c(c1n2C)C(=O)C=CC3=O	0.32µM*	/	/	-20%[10 µM]	/	-12%[9.22 µM]
O=C(c1csnn1)N1CCC2(CC1)CCN(c1ncccn1)CC2	4%	/	-11%	-5%	-1%	/
COc1ccccc1NC(CC(=O)c1ccccc1)C(=O)OCC(=O)c1ccc(C)cc1 (stereo not drawn)	10µM*	4	-13%	-5%[10 µM]	5%	30%
CCCNC(=O)c1nnsc1S(=O)(=O)c1ccc(Cl)cc1	20µM*	/	/	-144%	26%	?
CC(=O)Nc1ccc(N(C(=O)CNC(=O)c2ccco2)C(C(=O)NCc2ccco2)c2ccccc2F)cc1 (stereo not drawn)	7.9µM*	/	/	33%[10 µM]	-1%	16%[9.22 µM]
COc1ccc(S(=O)(=O)NCCC(=O)NCc2ccccc2)cc1	25µM*	5	/	9%	/	-20%
Cc1ccccc1Nc1c(-c2ccc(O)cc2)nc2c(C)cccn12	/	-15	/	/	/	/
COc1ccc2c(c1)CC/C(=C/c1ccco1)C2=O	?	/	?	27%[10 µM]	3%	8%
SMILES	ALDH1A1 inh	IMPase inh	HPGD block	HTT cytoprotect	IMPase Li inh	HttQ103 aggreg
CC(C)Oc1ccc(C(=O)O)cc1	4%	/	/	7%[10 µM]	/	0%[9.22 µM]
CC1CCc2nn(CC(=O)NC3CCCC(C)C3C)cc2C1 (stereo not drawn)	2%	-1	14µM*	4%	25%[38.3 µM]	-4%
Nc1nc(Nc2ccccc2)nc2c1ncn2[C@@H]1O[C@H](CO)[C@H](O)[C@H]1O	-7%	/	-12%	/	2%	/
CCC(C)NC(=O)/C(=C/c1ccco1)c1ccccc1 (stereo not drawn)	?	3	25µM*	-4%	16%[38.3 µM]	12%
O=C(CNC(=O)c1ccc(Oc2ccccc2)cc1)OCc1ccc(Br)cc1	1%	/	-9%	7%[10 µM]	9%	12%
O=C(O)c1cnc2ccccc2n1	25µM*	-4	?	0%	-13%[38.3 µM]	-6%
CCCc1ccc(OCc2ccc(C(=O)N3CCN(c4ccccn4)CC3)o2)c(OC)c1	-12%	12	?	-16%[0.074 µM]	47%[38.3 µM]	18µM*
O=c1[nH]c2ccc(NC(=S)Nc3ccccc3Cl)cc2[nH]1	6.3µM*	-9	22µM*	6%	8%[38.3 µM]	-8%
c1ccc(CNc2ccnc(-c3ccoc3)n2)cc1	0%	/	-18%	-3%	9%	/
O=C(NC1CC(=O)c2sccc21)c1ccc(Cl)cc1Cl (stereo not drawn)	-2%	/	/	-11%[10 µM]	3%	24%
CCC(=O)N1CCCc2cc(S(=O)(=O)N3CCN(c4ccccc4F)CC3)ccc21	14µM*	11	-12%	-30%	12%[38.3 µM]	?
Cc1ccc(N2C(=O)CC(Sc3nc(-c4ccccc4)c4cc(Cl)ccc4n3)C2=O)c(C)c1 (stereo not drawn)	-2%	-14	?	9%[10 µM]	6%	7%
O=C1NNC(=O)C2C3C=CC(C4CC34)C12 (stereo not drawn)	25µM*	6	-4%	-1%[10 µM]	-9%[38.3 µM]	-6%
CSCC[C@@H]1NC(=O)C/C=C\[C@@H](C)COC(=O)[C@@H](CCSC)NC(=O)C/C=C\[C@@H](C)COC1=O	-5%[13.5 µM]	/	/	6%[10 µM]	/	/
CCCNC(=O)c1ccc(CN2CCc3ccccc3C2)cc1	-3%	/	-28%	23%[10 µM]	13%	6%
COc1ccc(CNc2ncnc3ccc(-c4cccc(NS(C)(=O)=O)c4)cc23)c(OC)c1	3%	/	/	-246%	23%	/
C[C@@H]1O[C@H]2C3=C(C(=O)[C@H]4O[C@@H]4[C@H]3O)[C@@H]1[C@@H]1[C@@H](C)OC=C3[C@H](O)[C@H]4O[C@@H]4/C(=N\OCc4ccccc4)[C@]312	5%[13.5 µM]	/	/	17%[10 µM]	/	/
Nc1cccnc1Sc1ccc([N+](=O)[O-])cn1	?	/	10µM*	/	-3%	28%
COC(=O)CCCCCCCCCCN1CCCCC1	-2%	11	-4%	3%[1.9 µM]	19%	10%
O=C(CC1C(=O)CCCC1=O)c1ccccc1	8.9µM*	/	/	-3%	11%	-2%
CCC(C)Oc1cccc(OCCCCN2C(=O)NC(C)(C)C2=O)c1 (stereo not drawn)	-12%	-8	-8%	1%[10 µM]	0%[38.3 µM]	-8%
CCOC(=O)CN1C(=O)C(O)(CC(=O)c2cccc(OC)c2)c2ccccc21 (stereo not drawn)	0.28µM*	-9	0%	8%	-8%[38.3 µM]	10%
O=C(Nc1cnccn1)c1csc2ccccc12	?	-9	-21%	-7%[10 µM]	12%[38.3 µM]	-2%
CCCC[C@@H]1C[C@H]1C(NC(=O)Cc1ccccc1)c1ccc(Cl)cc1 (stereo partly drawn)	-2%	/	-14%	-43%	2%	/
CCN(CC)c1ccc(/C=N/NC(=O)Cc2cccs2)c(O)c1	?	/	?	-89%[10 µM]	18%	25µM*
COc1ccc(NC(=O)N2CC[C@@]3(CCCN(C(=O)c4ccncc4)C3)C2)cc1	-5%	/	-9%	2.2µM*	7%	/
C[C@@]12CCC(=O)C=C1CC[C@H]1C2[C@@H](O)C[C@]2(C)[C@@H]1CC[C@@]2(O)C(=O)CO (stereo partly drawn)	6%[13.5 µM]	/	-2%	/	/	/

Source: PubChem
